In PubChem BioAssay (NCI):
Where “and” joins values, the source holds several entries; their conditions need not be identical. Equal values may be shown once. This is part of a sample that, as a whole, favours compounds with a hit. Of some 83,000 tested, about 20% had one in any assay.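 96-well plates, one dose, 48 hours. Percent growth reported; active if below 10.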 Calls of active or inactive are those of the source.

Columns and labels:
Assay in all cases: NCI-60 one-dose screen, 48 h (100 = growth as untreated, 0 = no growth, -100 = all killed)
TK-10 renal = tested on: TK-10 renal
SK-MEL-2 melanoma = conditions: 10 µM
EKVX NSCLC = conditions: 10 µM
SN12C renal = conditions: 10 µM
UO-31 renal = conditions: 10 µM
ACHN renal = conditions: 10 µM
CAKI-1 renal = conditions: 10 µM
A498 renal = conditions: 10 µM
CCRF-CEM leukemia = conditions: 10 µM
MOLT-4 leukemia = conditions: 10 µM unless noted
RPMI-8226 leukemia = conditions: 10 µM
OVCAR-8 ovarian = conditions: 10 µM
OVCAR-5 ovarian = conditions: 10 µM
OVCAR-4 ovarian = conditions: 10 µM
SK-OV-3 ovarian = conditions: 10 µM
IGROV1 ovarian = conditions: 10 µM
OVCAR-3 ovarian = conditions: 10 µM
NCI/ADR-RES ovarian = conditions: 10 µM
HS 578T breast = conditions: 10 µM
SR leukemia = conditions: 10 µM

Measured: growth

N#CC(=S)Nc1cccc(Cl)c1
active: TK-10 renal; 100 µM 5.57% and -9.55%

COc1ccc(N)c2c1C(=O)c1ccccc1C2=O
inactive: SK-MEL-2 melanoma 99.5% | EKVX NSCLC 106% | SN12C renal 93.9% | UO-31 renal 68.5% | TK-10 renal; 10 µM 102% | ACHN renal 96.9% | CAKI-1 renal 74% | A498 renal 93.4% | CCRF-CEM leukemia 89.9% | MOLT-4 leukemia 67% | RPMI-8226 leukemia 88.9% | OVCAR-8 ovarian 95.7% | OVCAR-5 ovarian 103% | OVCAR-4 ovarian 109% | SK-OV-3 ovarian 89.4% | IGROV1 ovarian 88.7% | OVCAR-3 ovarian 115% | NCI/ADR-RES ovarian 110%

CCOC(=O)[C@]1(Br)CC[C@@]1(Br)C(=O)OCC
inactive: SK-MEL-2 melanoma 91.7% | EKVX NSCLC 99.5% | SN12C renal 98.1% | UO-31 renal 61.5% | TK-10 renal; 10 µM 95.9% | ACHN renal 78.9% | CAKI-1 renal 90.3% | A498 renal 115% | CCRF-CEM leukemia 99.8% | MOLT-4 leukemia 36.8% | RPMI-8226 leukemia 96.8% | OVCAR-8 ovarian 95.6% | OVCAR-5 ovarian 104% | OVCAR-4 ovarian 101% | SK-OV-3 ovarian 112% | IGROV1 ovarian 52.1% | OVCAR-3 ovarian 133% | NCI/ADR-RES ovarian 107%

Cc1cc(N=C2C=CC(=[N+](C)C)C=C2)c(N)cc1N
inactive: SK-MEL-2 melanoma 106% | EKVX NSCLC 85.4% | SN12C renal 88.7% | UO-31 renal 71.5% | TK-10 renal; 10 µM 106% | ACHN renal 91% | CAKI-1 renal 92.8% | A498 renal 75.7% | CCRF-CEM leukemia 89.3% | MOLT-4 leukemia 91.3% | RPMI-8226 leukemia 65.7% | OVCAR-8 ovarian 92.8% | OVCAR-5 ovarian 95.6% | OVCAR-4 ovarian 82.3% | SK-OV-3 ovarian 105% | IGROV1 ovarian 109% | OVCAR-3 ovarian 16.5% | NCI/ADR-RES ovarian 80.4%

Clc1c(Cl)c(Cl)c2c(nnn2C2CCCO2)c1Cl (stereo unspecified)
active: TK-10 renal; 100 µM -9.89% and -74.8%

C=C1N(C)c2ccc(Cl)cc2C1(C)C
inactive: SK-MEL-2 melanoma 101% | EKVX NSCLC 25.2% | SN12C renal 54.8% | UO-31 renal 78.5% | TK-10 renal; 10 µM 83.8% | ACHN renal 94.9% | A498 renal 84.1% | CCRF-CEM leukemia 42.2% | MOLT-4 leukemia 35.8% | OVCAR-8 ovarian 67.9% | OVCAR-5 ovarian 82.9% | OVCAR-4 ovarian 60.7% | SK-OV-3 ovarian 82% | OVCAR-3 ovarian 42.9% | HS 578T breast 49.8% | NCI/ADR-RES ovarian 95.8%
active: RPMI-8226 leukemia -13.2%

COc1ccc2oc(-c3ccc(Cl)cc3)c(N3CCN(C)CC3)c2c1
inactive: EKVX NSCLC 50.7% | SN12C renal 37.2% | A498 renal 52.4% | MOLT-4 leukemia 12.5% | OVCAR-8 ovarian 31.8% | OVCAR-4 ovarian 78.2% | SK-OV-3 ovarian 55.1%
active: SK-MEL-2 melanoma -15.9% | UO-31 renal -5.46% | TK-10 renal; 10 µM -1.47% | ACHN renal 4.13% | CAKI-1 renal -11.6% | CCRF-CEM leukemia -12.6% | RPMI-8226 leukemia -10.3% | OVCAR-5 ovarian 2.8% | IGROV1 ovarian -87.5% | OVCAR-3 ovarian 1.93% | NCI/ADR-RES ovarian -10.9%

Cc1cc(O)c2c(c1O)C(=O)C13C(=C2O)C(=O)C2C(O)C1C1C(O)C3C(=O)C3=C(O)c4c(O)cc(C)c(O)c4C(=O)C321 (stereo unspecified)
active: SK-MEL-2 melanoma -6.64% | CAKI-1 renal -33.6% | CCRF-CEM leukemia 4.16% | MOLT-4 leukemia 8.98% | RPMI-8226 leukemia -4.03% | OVCAR-5 ovarian -50.6% | SK-OV-3 ovarian -13.1% | OVCAR-3 ovarian -39.1% | NCI/ADR-RES ovarian -17%
inactive: EKVX NSCLC 44.3% | SN12C renal 12.7% | UO-31 renal 22.6% | TK-10 renal; 10 µM 22.3% | ACHN renal 11.4% | SR leukemia 12.6% | OVCAR-4 ovarian 27.8% | IGROV1 ovarian 10.3%

CCC(=O)Oc1ccc(/C=N/NC(N)=S)nc1
active: ACHN renal 8.62% | CAKI-1 renal -2.02% | CCRF-CEM leukemia -0.545%
inactive: SK-MEL-2 melanoma 53.2% | EKVX NSCLC 86.3% | SN12C renal 32.5% | UO-31 renal 29.7% | TK-10 renal; 10 µM 86.3% | A498 renal 52% | MOLT-4 leukemia 10.8% | RPMI-8226 leukemia 50.3% | OVCAR-8 ovarian 23.5% | OVCAR-5 ovarian 108% | OVCAR-4 ovarian 56.2% | SK-OV-3 ovarian 78% | IGROV1 ovarian 45% | OVCAR-3 ovarian 57.3% | NCI/ADR-RES ovarian 25.1%
